Screening results deposited in PubChem by National Center for Advancing Translational Sciences (NCATS).
TSHR antagonist = antagonists of human thyroid stimulating hormone receptor | actives 0.2% (n = 330,000) | P16473 | TSHR-expressing cells, TSH-stimulated cAMP HTRF, 2 h; hits give low values | activity change, negative = inhibition, % at 11.5 µM | AID 504810;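 active = activity change below a set negative limit, meaning inhibition stronger than a set level, cut at about -70% in these data; inconclusive = activity change between two set negative limits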; also: % is scaled to controls: 0 for no effect and ±100 for the full control effect
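Read-out is FRET at 665 nm (cryptate excitation 337 nm) from a cryptate-tagged anti-cAMP antibody, competed by cell cAMP against cAMP-d2. Compounds are tested on freshly harvested TSHR cells challenged with 4nM TSH (EC80) for 2 hours at 37 deg C.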
GLP1R inv ag = acts as inverse agonist at human GLP-1 receptor; Potency, µM (series often up to 38.3 µM), inactives show at the highest dose activity change, negative = inhibition, actives largely listed as inhibitors; HEK293 GLP-1R CRE-luciferase, luminescence, 24 h; GLP-1R form is constitutively active; actives 1.6% (n = 410,000); AID 624417; also: potency is read from the fitted curve at half-maximal effect; % is scaled to controls: 0 for no effect and ±100 for the full control effect; nearly all actives have a fitted effect of over 55% in size
Target sequence (P43220 whole entry, looked up): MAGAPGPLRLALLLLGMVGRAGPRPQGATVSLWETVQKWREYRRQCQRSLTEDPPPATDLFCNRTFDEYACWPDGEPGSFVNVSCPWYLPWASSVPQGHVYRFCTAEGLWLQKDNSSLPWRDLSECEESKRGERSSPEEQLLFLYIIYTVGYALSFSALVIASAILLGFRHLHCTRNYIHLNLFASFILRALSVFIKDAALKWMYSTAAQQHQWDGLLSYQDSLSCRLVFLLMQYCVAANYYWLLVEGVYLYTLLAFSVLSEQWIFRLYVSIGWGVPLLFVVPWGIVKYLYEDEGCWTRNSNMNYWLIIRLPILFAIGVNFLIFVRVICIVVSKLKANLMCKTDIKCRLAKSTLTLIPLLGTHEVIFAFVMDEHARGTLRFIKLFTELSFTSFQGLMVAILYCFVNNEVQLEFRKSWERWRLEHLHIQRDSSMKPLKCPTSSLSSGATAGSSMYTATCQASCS
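Constitutively active GLP-1R drives a cAMP-responsive luciferase in stably transfected HEK293 cells; test compounds are added after overnight (12 h) attachment and left 24 hr, and signal loss in luminescence marks inhibition.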
HEK293 tox = cytotoxicity counter-screen for GLP-1 receptor inverse agonists. HEK293 cAMP-luciferase reporter cells, luminescence, 24 h. Potency, µM (series often up to 38.3 µM), inactives show at the top dose activity change, negative = inhibition, usual class: inhibitors. actives 0.13% (n = 410,000);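 also: loss of luciferase light is scored as toxicity; potency is read from the fitted curve at half-maximal effect; % is scaled to controls: 0 for no effect and ±100 for the full control effect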
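Seeding density was 200 cells/uL; after overnight-length (12 h) culture, 23 nL compounds went on for 24 h at 37 °C. Readout used a luciferase detection reagent, luminescence taken after 12 min at room temperature.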
GLP1R ag = GLP-1 receptor (human) agonism; P43220; HEK293 GLP-1R CRE-luciferase, luminescence, 4-6 h; cells express a hypersensitive GLP-1R form; Potency, µM (doses to about 45.6 µM), for the others: at the top dose activation, most hits filed as activators; actives 0.007% (n = 380,000); also: potency is read from the fitted curve at half-maximal effect; % of control where 0% means no effect
PTHR1 ag = PTHR1 (human) receptor agonism; Q03431; HEK293 GP2 PTHR1 cells, GloSensor cAMP luminescence, 1 h; Potency, µM (titrated, usually from 115 µM), for inactives: top-dose activation, usual class: activators; actives 0.075% (n = 410,000); AID 743266; also: potency is read from the fitted curve at half-maximal effect; nearly all actives have a fitted effect of over 55% in size
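HEK-293-derived GP2 cells expressing PTHR1 and a GloSensor cAMP reporter, 3,000/well, plated overnight, given luciferin plus IBMX (each 0.5 mM as added) for 1 h at 37 °C, then compound for 1 h at 37 °C. Luminescence was read after 15 min at room temperature.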
An asterisk follows results filed as active; i = inactive; ? = inconclusive; . = no result shown; [ ] = another dose, or the depositor's remark. Most compounds without a hit are left out; they make up all but 1.8% or so of the library. Unless noted, calls follow the shape of the dose curve; as a rule, active = well fitted curve in the direction sought with a large enough effect; inconclusive = small, poorly fitted or top-dose-only effect, or another doubt; inactive = no such curve, though single readings can be large; an effect the other way counts as inactive or inconclusive.

SMILES	TSHR antagonist	GLP1R inv ag	HEK293 tox	GLP1R ag	PTHR1 ag
COc1ccc(C(CCNCc2ccc(N(C)C)cc2)c2ccccc2OC)cc1 (centres undefined)	-2	10µM*	?	15%	-20%
C=C(C)COc1ccc(-c2ncnc(C(F)(F)F)c2-c2ccccc2)c(O)c1	-8	2.8µM*	1%	13%	-34%
CC(=O)c1cccc(Nc2c3c(nc4ccccc24)CCC3)c1	-4	?	10%	12%	-3%
O=C(OCc1ccccc1)/C(=C/c1cccc(Br)c1)NC(=O)c1ccco1	-8	10µM*	12%	-3%	-37%
Cc1cccc(Oc2nc(-c3ccccn3)nc3ccccc23)c1	4	1.3µM*	?	15%	i
O=C1NC(=S)SC1=C1CCCCCC1	-81*	-12%	-20%	-8%	i
C(=N\N1CCN(C2c3ccccc3-c3ccccc32)CC1)/c1cccnc1	8	11µM*	-21%	4%	-5%
COc1ccc(C(CC(=O)N2CCCC2)c2c(OC)cc(OC)c3c(-c4ccccc4)cc(=O)oc23)cc1 (centres undefined)	-5	?	-26%	?	i
c1ccc(CCn2nnnc2C(c2cccs2)N2CCN(Cc3ccc4c(c3)OCO4)CC2)cc1 (centres undefined)	-5	7.1µM*	?	-1%	-14%
O=C(CCCCCCCCC#CI)Oc1ccccc1	.	.	.	-1%	.
CCOC(=O)C(C)/C(C)=N/NC(N)=S (centres undefined)	2	?	0.56µM*	-1%	5%
CCOC(=O)c1cc(S(=O)(=O)NCc2ccccc2)[nH]n1	.	10%	-5%	.	i
CC(C)(C)OC(=O)N1CCC[C@H]1c1nnc(SCc2c(F)cccc2Cl)o1	-10	8.9µM*	-12%	15%	-22%
COc1ccc2c(c1)CCc1c(C(=O)Nc3ccc(F)c(Cl)c3)noc1-2	.	12%	-10%	.	i
CCN(CC)S(=O)(=O)c1cccc(NC(=O)Nc2cccc(C(F)(F)F)c2)c1	-74*	7.9µM*	?	-9%	i
CN(C)c1ccc(CN(CC2CCCO2)C(=O)COc2ccccc2Cl)cc1 (centres undefined)	.	?	-1%	.	-90%
CS(=O)(=O)c1ccccc1C(=O)N1CCN(S(=O)(=O)c2ccc(C3CCCCC3)cc2)CC1	-3	10µM*	-7%	-1%	-35%
CCCCCOc1ccc(Br)cc1/C(C)=N/NC1=NCCN1	-12	2.2µM*	?	1%	-6%[57.5 µM]
CC(=O)N1CCN(C(c2ccccc2)c2ccccc2)CC1	1	.	.	.	.
O=C(CC(CC(=O)c1ccccc1)c1ccccn1)c1ccccc1	.	10µM*	-1%	14%	-10%
COc1ccc(OC)c(S(=O)(=O)NCC(c2ccc(N(C)C)cc2)N2CCOCC2)c1 (centres undefined)	.	11%	-3%	.	i
O=C(NCCc1ccc(Cl)cc1)C(=O)c1c[nH]c2ccccc12	4	?	-4%	14%	-14%
O=C(NCc1ccc(F)cc1)C(Cc1ccccc1)n1cccc1 (centres undefined)	8	11µM*	2%	3%	-15%
CCN(CC)C(=O)Cn1c(=O)n(-c2ccc(Cl)cc2)c(=O)c2c3c(sc21)CCC3	.	1%	0%	.	i
C/C(=N\NC(=O)c1ccccc1)c1ccccc1Br	0	?	5µM*	9%	i
CCN(c1ccccc1)S(=O)(=O)c1ccc(Cl)c(NC(=O)CN(C)Cc2cccc(F)c2)c1	.	5µM*	5%	13%	-18%
Cc1onc(-c2ccccc2)c1C(=O)N[C@@H]1C(=O)N2[C@@H](C(=O)O)C(C)(C)S[C@@H]12	.	.	.	-1%	.
CC1=Nc2cc(C(=O)NCCN3CCOCC3)ccc2Sc2c(C)ccc(C)c21	-4	?	-12%	3%	i
O=C(c1ccc2c(c1)N(Cc1ccc(F)cc1)CCS2)N1CCN(c2ccccc2)CC1	.	?	2%	.	-8%
